Laboratory results published in PubChem BioAssay AID2284326 (EPA ToxCast).
Results filed as inconclusive are left out. Active and inactive are the calls of the source. How the source made its calls: active means hit-call score of the fitted dose curve at least 0.9, where 1 is the maximum; inconclusive means response in the unintended direction; inactive means score below 0.9.

system: TPO (gene 7173); assay: CCTE_GLTED_hTPO: CCTE's human Thyroperoxidase (hTPO) Inhibition Assay, Great Lakes Toxicology and Ecology Division (GLTED) Lab
Method: CCTE_GLTED_hTPO is a cell-free, single-readout assay designed to test the inhibitory activity of chemicals toward human thyroperoxidase (TPO) protein. Uninhibited enzyme converts Amplex UltraRed to a fluorescent product. Measurements were taken 0.5 hour after chemical dosing in a 96-well plate. CCTE_GLTED_hTPO is the assay component measured from the CCTE_GLTED_hTPO assay. It is designed to make measurements of enzyme activity, a form of enzyme reporter, as detected with […] by Fluorescence technology.Data from the assay component CCTE_GLTED_hTPO was analyzed at the assay endpoint CCTE_GLTED_hTPO in the positive analysis fitting direction relative to DMSO as the negative control and baseline of activity. Using a type of enzyme reporter (the Amplex UltraRed assay), loss-of-signal activity can be used to understand decreased peroxidase activity in the presence of excess […]. To generalize the intended target to other relatable targets, this assay endpoint is annotated to the 'oxidoreductase' intended target family, where the subfamily is 'peroxidase'.
[…]

SMILES	outcome	AC50
O=C(O)C(F)(F)C(F)(F)C(F)(F)C(F)(F)C(F)(F)C(F)(F)C(F)(F)C(F)(F)F	inactive	
O=S(=O)(O)C(F)(F)C(F)(F)C(F)(F)C(F)(F)C(F)(F)C(F)(F)C(F)(F)C(F)(F)F		285 µM (active)
O=C(O)C(F)(OC(F)(F)C(F)(F)C(F)(F)F)C(F)(F)F (stereo not drawn)		40.2 µM (active)
